# Assay results from PubChem BioAssay.
# Calls of active or inactive are those of the source. Unless noted, no rule for the calls is given here.
# What was measured:
# [1] = A549 cell viability effects, profiling panel, calcein-AM fluorescence, 48 h, basal (AID 1162); conditions: higher = more signal; also: test concentration not given here
# [2] = adipocyte viability effects, profiling panel, cell-based, 3T3-L1 adipocytes, calcein-AM fluorescence, 48 h, basal (AID 1163); conditions: 3T3-L1 adipocytes viability, higher = more signal; also: test concentration not given here
# [3] = HepG2 cell viability effects, profiling panel, calcein-AM fluorescence, 48 h, basal (AID 1164); conditions: higher = more signal; also: test concentration not given here
# [4] = MM1S cell viability effects, profiling panel, calcein-AM fluorescence, 48 h, basal (AID 1165); conditions: higher = more signal;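 also: viability of MM1S multiple myeloma cells under basal unstimulated conditions; test concentration not given here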
# [5] = basal RPMI8226 viability, no added stimulus, profiling panel, cell-based, calcein-AM fluorescence, 48 h, PK04 Diversity Set (AID 1166); conditions: RPMI8226 myeloma viability, higher = more signal;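 also: cells grown under basal conditions without added stimulus; test concentration not given here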
# [6] = basal HepG2 mitochondrial membrane potential changes, profiling panel, cell-based, JC-1 fluorescence, 24 h, 100 nL compound (AID 1167); conditions: higher = more signal; also: test concentration not given here
# [7] = basal 3T3-L1 adipocyte mitochondrial potential changes, profiling panel, cell-based, JC-1 fluorescence, 3T3-L1 adipocytes, 24 h, 100 nL compound (AID 1168); conditions: JC-1 mitochondrial fluorescence, higher = more signal, called active from +8 up or from −8 down; also: test concentration not given here
# [8] = basal RPMI8226 mitochondrial membrane potential changes, profiling panel, cell-based, JC-1 fluorescence, 24 h, 100 nL compound (AID 1169); conditions: RPMI8226 myeloma, JC-1 mitochondrial potential fluorescence, higher = more signal; also: test concentration not given here
# [9] = basal MM1S mitochondrial membrane potential changes, profiling panel, cell-based, JC-1 fluorescence, 24 h, 100 nL compound (AID 1170); conditions: higher = more signal; also: test concentration not given here
# [10] = A549 lung cancer cell viability effects, profiling panel, resazurin fluorescence, 24 h, PK04 Diversity Set (AID 1171); conditions: higher = more signal, called active from +8 up or from −8 down; also: test concentration not given here
# [11] = HepG2 liver cancer cell viability effects, profiling panel, resazurin fluorescence, 24 h, PK04 Diversity Set (AID 1172); conditions: higher = more signal; also: test concentration not given here
# [12] = basal S. cerevisiae growth modulation, no modifier, primary screen, OD600, strain BY4716, 24 h, basal condition (AID 1173); conditions: OD600, 24 h, higher = more signal, called active from +8 up or from −8 down
# [13] = MM1S myeloma cell viability, profiling panel, resazurin fluorescence, basal, 24 h, PK04 Diversity Set (AID 1174); conditions: higher = more signal, called active from +8 up or from −8 down;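 also: MM1S multiple myeloma cell line; test concentration not given here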
# [14] = target: Dihydroorotate dehydrogenase (quinone), mitochondrial (Plasmodium falciparum (isolate 3D7)) (UniProt Q08210); test: PfDHODH enzyme inhibitors, primary screen, biochemical, C-terminal His tag, absorbance 600 nm (AID 1175); conditions: DCIP absorbance 600 nm, higher = more signal, called active from +8 up or from −8 down;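 also: recombinant parasite enzyme with a five histidine tag at its C terminus; test concentration not given here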
# Sequence of Dihydroorotate dehydrogenase (quinone), mitochondrial (Plasmodium falciparum (isolate 3D7)) (Q08210 whole entry, looked up): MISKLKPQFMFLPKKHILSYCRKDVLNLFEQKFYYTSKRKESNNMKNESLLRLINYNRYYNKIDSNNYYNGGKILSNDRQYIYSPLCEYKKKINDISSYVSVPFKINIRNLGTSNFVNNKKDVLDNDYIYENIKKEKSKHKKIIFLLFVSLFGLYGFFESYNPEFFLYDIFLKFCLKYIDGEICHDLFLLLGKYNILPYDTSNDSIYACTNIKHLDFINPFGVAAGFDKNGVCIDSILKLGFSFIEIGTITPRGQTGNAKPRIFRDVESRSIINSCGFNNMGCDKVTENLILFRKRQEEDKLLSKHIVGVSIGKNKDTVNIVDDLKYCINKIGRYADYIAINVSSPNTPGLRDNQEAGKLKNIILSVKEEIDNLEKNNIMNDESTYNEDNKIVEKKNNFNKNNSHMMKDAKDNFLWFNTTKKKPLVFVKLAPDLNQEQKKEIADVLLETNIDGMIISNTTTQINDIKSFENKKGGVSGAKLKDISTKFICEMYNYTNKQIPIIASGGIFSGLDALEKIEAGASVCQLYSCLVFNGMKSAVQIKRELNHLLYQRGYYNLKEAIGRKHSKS
# [15] = P. aeruginosa biofilm formation inhibitors, primary screen, strain PAO1, LB-PBS medium, absorbance 600 nm (AID 1176); also: test concentration not given here; conditions: P. aeruginosa PAO1 growth/biofilm, A600, 12 h; higher = more signal
# [16] = S. cerevisiae RM11-1a growth modifiers, primary screen, strain RM11-1a, OD600, basal, 24 h (AID 1177); conditions: OD600, 24 h, higher = more signal, called active from +8 up or from −8 down;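 also: cultures grown under basal conditions with no added stressor; test concentration not given here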
# [17] = E. coli acrAB mutant growth effects, primary screen, E. coli filamentation inducers, strain DRC39, OD650, 24 h (AID 1178); conditions: higher = more signal, called active from +8 up or from −8 down;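 also: growth measured as culture turbidity by optical density at 650 nm; test concentration not given here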
# [18] = E. coli acrAB mutant growth effects, primary screen, E. coli filamentation inducers, strain DRC39, OD650, 48 h (AID 1179);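 also: screen aims at cell division blockers that make cells filament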; conditions: E. coli DRC39 delta-acrAB growth, higher = more signal, called active from +8 up or from −8 down
# [19] = RPMI8226 myeloma cell viability, profiling panel, resazurin fluorescence, basal, 24 h, PK04 Diversity Set (AID 1180); conditions: higher = more signal;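 also: RPMI8826 multiple myeloma cell line at 5000 cells per well; test concentration not given here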
# [20] = target: E3 ubiquitin-protein ligase XIAP (Homo sapiens) (UniProt P98170); test: XIAP binders, primary screen, biophysical, small-molecule microarray, fluorescence 635 nm (AID 1181); conditions: small-molecule microarray binding, higher = more signal;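 also: score merges 667 nm emission and signal to noise over triplicate slides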
# Sequence of E3 ubiquitin-protein ligase XIAP (Homo sapiens) (P98170 whole entry, looked up): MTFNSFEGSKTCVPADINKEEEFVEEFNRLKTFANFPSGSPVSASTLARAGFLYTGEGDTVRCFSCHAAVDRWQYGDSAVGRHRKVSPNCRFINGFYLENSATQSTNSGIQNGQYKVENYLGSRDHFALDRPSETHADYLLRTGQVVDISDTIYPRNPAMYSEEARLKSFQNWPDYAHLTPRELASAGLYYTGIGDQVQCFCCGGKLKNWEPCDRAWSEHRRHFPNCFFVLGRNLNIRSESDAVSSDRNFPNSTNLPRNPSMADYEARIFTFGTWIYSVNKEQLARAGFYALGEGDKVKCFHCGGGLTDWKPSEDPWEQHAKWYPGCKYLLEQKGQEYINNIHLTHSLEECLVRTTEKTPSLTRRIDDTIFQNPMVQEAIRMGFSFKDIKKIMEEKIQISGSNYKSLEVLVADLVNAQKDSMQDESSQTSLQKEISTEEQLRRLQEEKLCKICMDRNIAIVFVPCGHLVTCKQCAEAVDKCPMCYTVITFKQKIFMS
SMILES,z-score [1],z-score [2],z-score [3],z-score [4],z-score [5],z-score [6],z-score [7],z-score [8],z-score [9],z-score [10],z-score [11],z-score [12],z-score [13],composite z-score [14],z-score [15],z-score [16],z-score [17],z-score [18],z-score [19],composite z-score [20]
O=C1NC(=O)C2C1C=CC(C(O)CCc1ccccc1)N2Nc1ccc(Cl)cc1Cl (stereo not given),-0.308,-0.217,-0.588,-2.19,-1.19,-2.19,-1.75 (inactive),-0.236,-0.0222,-0.768 (inactive),-1.24,-3.34 (inactive),-1.59 (inactive),-0.596 (inactive),0.667 (inactive),-0.385 (inactive),-0.172 (inactive),-0.611 (inactive),-1.77,0.178
O=C1OCC=C[C@H]2OC34C=CCN(c5ccc(Cl)cc5)C(=O)[C@H]3N(CCO)C(=O)[C@@H]4[C@@H]12 (stereo not given in full),0.667,0.0916,0.781,0.0654,0.714,-0.365,-0.803 (inactive),0.0649,0.596,-0.27 (inactive),-0.222,0.52 (inactive),0.296 (inactive),0.198 (inactive),-0.401 (inactive),0.568 (inactive),0.973 (inactive),1 (inactive),0.825,-0.22
COCCOC(=O)N1C(=O)[C@@]2(c3cc(C#CC4=CCCCC4)ccc31)[C@H](c1ccccc1OCCO)N1[C@H](c3ccccc3)[C@H](c3ccccc3)OC(=O)[C@H]1[C@@H]2C(=O)Nc1nc2ccccc2s1,-0.0438,0.764,0.416,-2.34,-3.43,-2.68,0.745 (inactive),-0.759,-1.08,-0.0954 (inactive),0.322,0.357 (inactive),-0.774 (inactive),-0.291 (inactive),1.63 (inactive),1.12 (inactive),-0.736 (inactive),-0.3 (inactive),-0.765,0.0304
C=CCC(OC(C)=O)[C@@H]1[C@@H](N(Cc2ccc(-c3ccccc3)cc2)C(=O)Cc2ccc(F)cc2)c2cc(OCCCO)ccc2N1C(=O)Cc1ccc(OC)cc1 (stereo not given in full),0.178,0.0992,0.833,0.399,-0.279,1.69,-1.02 (inactive),-0.112,-0.362,0.084 (inactive),-0.939,0.637 (inactive),0.0774 (inactive),-0.433 (inactive),-0.431 (inactive),0.313 (inactive),-0.455 (inactive),-0.14 (inactive),-0.103,0.0757
CCC(CC)C(O)C1C=CC2C(=O)N(c3ccccc3)C(=O)C2N1Nc1ccc(C(C)C)cc1 (stereo not given),-0.0442,0.667,0.0413,-0.393,-0.842,-1.68,0.261 (inactive),-0.0785,0.299,-1.32 (inactive),-1.35,-0.129 (inactive),-0.636 (inactive),0.851 (inactive),0.89 (inactive),1.27 (inactive),-0.171 (inactive),-0.297 (inactive),-0.0095,0.159
COCCOC(=O)N1C(=O)[C@@]2(c3cc(C#CC4=CCCCC4)ccc31)[C@H](c1ccc(OCCO)cc1)N1[C@H](c3ccccc3)[C@H](c3ccccc3)OC(=O)[C@H]1[C@@H]2C(=O)N1CCN(c2ncccn2)CC1,-0.471,1.18,0.47,-0.759,-0.774,0.955,1.46 (inactive),-0.333,-1.01,0.468 (inactive),0.205,1.7 (inactive),0.0789 (inactive),-1.42 (inactive),2.28 (inactive),1.78 (inactive),-0.294 (inactive),0.0375 (inactive),0.621,0.0219
CCOC(=O)C[C@H]1[C@H](OC(=O)c2ccc(C(=O)c3ccccc3)cc2)[C@@H](NC(=O)Cc2ccc(OC)cc2)c2cc(OCCCO)ccc2N1C(=O)c1ccccc1,0.0281,-0.005,0.544,-0.272,-0.399,0.425,-0.386 (inactive),0.428,-0.107,0.69 (inactive),0.0566,0.29 (inactive),-0.292 (inactive),-0.517 (inactive),0.325 (inactive),-0.193 (inactive),-0.307 (inactive),-0.215 (inactive),-0.268,0.169
O=C1O[C@H](c2ccccc2)[C@H](c2ccccc2)N2[C@H]1[C@@H](C(=O)Nc1nc3ccccc3s1)[C@]1(C(=O)Nc3ccccc31)[C@H]2c1ccc(OCCO)cc1,-0.52,0.0354,0.349,-1.68,-1.35,-1.99,3.24 (inactive),-1.07,-1.83,0.0237 (inactive),0.0114,0.445 (inactive),-1.08 (inactive),-1.8 (inactive),3.02 (inactive),1.68 (inactive),-0.476 (inactive),0.282 (inactive),-2.02,-0.356
